{
  "source": "the supplement of paper PMC3334620",
  "note": "Over roughly 33,000 sequences, “E-score (-0.5 to 0.5)” has its median near -0.01; the highest 2% begin near 0.26. For the sample, the highest values were picked, then their nearest neighbours and some sequences at random.",
  "data": [
    {"biological_target": "Ste12 (UniProt P13574)", "sequence (P13574 whole entry, the tested form may be a part)": "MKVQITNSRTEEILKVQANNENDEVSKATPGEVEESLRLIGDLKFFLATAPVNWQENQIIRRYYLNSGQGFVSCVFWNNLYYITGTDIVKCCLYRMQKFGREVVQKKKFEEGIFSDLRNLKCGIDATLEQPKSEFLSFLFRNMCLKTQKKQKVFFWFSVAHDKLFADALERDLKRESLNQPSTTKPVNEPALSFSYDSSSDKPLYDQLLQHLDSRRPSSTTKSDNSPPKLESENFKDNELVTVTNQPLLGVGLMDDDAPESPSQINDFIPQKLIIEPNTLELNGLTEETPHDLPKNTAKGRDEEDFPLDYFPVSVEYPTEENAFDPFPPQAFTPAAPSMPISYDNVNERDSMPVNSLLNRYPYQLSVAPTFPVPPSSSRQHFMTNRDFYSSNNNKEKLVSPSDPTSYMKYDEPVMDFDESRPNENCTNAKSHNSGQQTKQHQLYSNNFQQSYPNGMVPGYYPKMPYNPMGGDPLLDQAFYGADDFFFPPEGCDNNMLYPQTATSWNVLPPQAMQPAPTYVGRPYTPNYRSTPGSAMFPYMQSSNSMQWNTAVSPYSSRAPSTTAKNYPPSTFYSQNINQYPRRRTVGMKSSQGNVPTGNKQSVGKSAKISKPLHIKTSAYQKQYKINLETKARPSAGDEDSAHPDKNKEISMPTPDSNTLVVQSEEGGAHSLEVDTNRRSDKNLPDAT", "assay": "PBM E-score (8-mer binding enrichment) (E-score (-0.5 to 0.5)); higher = stronger / more preferred TF binding", "details": "protein concentration: 200 nM; construct: GST-DNA-binding domain", "procedure": "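Universal 'all 10-mer' protein binding microarrays (Agilent AMADID 015681) probed with GST-tagged S. cerevisiae TFs (full-length or DBD) made by in vitro transcription/translation (PURExpress), about 100-200 nM. Bound TF was detected with fluorescent anti-GST. Each ungapped 8-mer (which stands for itself and its reverse complement) is scored by the PBM enrichment score (E-score), a modified Wilcoxon-Mann-Whitney statistic from -0.5 to +0.5, computed with the Universal PBM Analysis Suite. Scale: above 0.35 generally sequence-specific binding.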", "values": [
      {"sequence": "GATTCTGA", "PBM E-score": 0.0395},
      {"sequence": "AACATAAT", "PBM E-score": 0.286},
      {"sequence": "ACGTTCTC", "PBM E-score": 0.0364},
      {"sequence": "AAAAAAGA", "PBM E-score": 0.182},
      {"sequence": "AGCTGCGC", "PBM E-score": -0.177},
      {"sequence": "CTGTTTTA", "PBM E-score": 0.308},
      {"sequence": "CCAGCTAC", "PBM E-score": -0.091},
      {"sequence": "GATTATTA", "PBM E-score": 0.196},
      {"sequence": "GAGAGTAA", "PBM E-score": 0.142},
      {"sequence": "AAAACGAC", "PBM E-score": 0.0623},
      {"sequence": "CGTGTTTC", "PBM E-score": 0.36},
      {"sequence": "CCCCTCCG", "PBM E-score": 0.171},
      {"sequence": "CCCCGGGG", "PBM E-score": -0.186},
      {"sequence": "AACCCTGA", "PBM E-score": 0.305},
      {"sequence": "ACAGGATG", "PBM E-score": 0.0588},
      {"sequence": "GATGAGTA", "PBM E-score": 0.0183},
      {"sequence": "AACAAGTA", "PBM E-score": 0.00602},
      {"sequence": "GTCTGAAC", "PBM E-score": 0.114},
      {"sequence": "ACAGAAGC", "PBM E-score": -0.0242},
      {"sequence": "TCAGTGCA", "PBM E-score": 0.0371},
      {"sequence": "ATTCTGAC", "PBM E-score": 0.0839},
      {"sequence": "TCCCTCCA", "PBM E-score": -0.191},
      {"sequence": "AACAAACA", "PBM E-score": 0.269},
      {"sequence": "TCAGACGA", "PBM E-score": -0.0271},
      {"sequence": "AGGAAAAC", "PBM E-score": -0.0394},
      {"sequence": "ACGTTTCG", "PBM E-score": 0.297},
      {"sequence": "ACTGTGGA", "PBM E-score": -0.123},
      {"sequence": "CGAATTAG", "PBM E-score": 0.095},
      {"sequence": "GACAAACA", "PBM E-score": 0.0473},
      {"sequence": "AAAAGTAA", "PBM E-score": 0.287},
      {"sequence": "ATCCCCGC", "PBM E-score": 0.249},
      {"sequence": "CCGAAAAC", "PBM E-score": 0.0124},
      {"sequence": "CGCCAACA", "PBM E-score": -0.0261},
      {"sequence": "AAAATAAG", "PBM E-score": 0.183},
      {"sequence": "AATAAACG", "PBM E-score": 0.0508},
      {"sequence": "GTAACAGA", "PBM E-score": 0.334},
      {"sequence": "CCTTATTA", "PBM E-score": 0.187},
      {"sequence": "ATATTAAG", "PBM E-score": 0.109},
      {"sequence": "CAATTAGA", "PBM E-score": 0.102},
      {"sequence": "TTTACAAA", "PBM E-score": 0.294},
      {"sequence": "AGGCCAGC", "PBM E-score": -0.157},
      {"sequence": "CTCCTGGA", "PBM E-score": -0.166},
      {"sequence": "ATGCCTCC", "PBM E-score": -0.0978},
      {"sequence": "AAACACCG", "PBM E-score": 0.318},
      {"sequence": "AAAAATAT", "PBM E-score": 0.339},
      {"sequence": "CGTTATAA", "PBM E-score": 0.143},
      {"sequence": "ATATTATG", "PBM E-score": 0.303},
      {"sequence": "CTGAAGGA", "PBM E-score": -0.0367},
      {"sequence": "GTCTCTCA", "PBM E-score": -0.184},
      {"sequence": "AATGGGAG", "PBM E-score": 0.021},
      {"sequence": "TCTGAAAA", "PBM E-score": 0.12},
      {"sequence": "CAAATGAA", "PBM E-score": 0.238},
      {"sequence": "AACTATGT", "PBM E-score": -0.0705},
      {"sequence": "CATGTTTC", "PBM E-score": 0.4},
      {"sequence": "CCCTCCTC", "PBM E-score": 0.0435},
      {"sequence": "ACAATTAT", "PBM E-score": 0.212},
      {"sequence": "CGCAGGCA", "PBM E-score": -0.062},
      {"sequence": "TCTGAACA", "PBM E-score": 0.0453},
      {"sequence": "TTGATAAA", "PBM E-score": 0.277},
      {"sequence": "AATCAGAA", "PBM E-score": 0.27},
      {"sequence": "CCAGCAAG", "PBM E-score": -0.148},
      {"sequence": "CTTCAAAA", "PBM E-score": 0.191},
      {"sequence": "ATACCACG", "PBM E-score": 0.0272},
      {"sequence": "AAAGATAG", "PBM E-score": -0.0536},
      {"sequence": "CAATCCGC", "PBM E-score": 0.0698},
      {"sequence": "ATTTTGTA", "PBM E-score": 0.16},
      {"sequence": "GCCGCAGC", "PBM E-score": 0.00254},
      {"sequence": "TGCCTGAA", "PBM E-score": -0.0642},
      {"sequence": "TACCTGGA", "PBM E-score": -0.0387},
      {"sequence": "CGCCCCCA", "PBM E-score": -0.079},
      {"sequence": "ATTTAAAG", "PBM E-score": 0.275},
      {"sequence": "ATTAATTG", "PBM E-score": 0.237},
      {"sequence": "GTTTCGAA", "PBM E-score": 0.325},
      {"sequence": "ATAAAAAA", "PBM E-score": 0.248},
      {"sequence": "ATTTTTCA", "PBM E-score": 0.222},
      {"sequence": "CCCATAAA", "PBM E-score": -0.0663},
      {"sequence": "AAAATATG", "PBM E-score": 0.241},
      {"sequence": "GCGCGCGA", "PBM E-score": 0.154},
      {"sequence": "GAATGAAC", "PBM E-score": 0.016},
      {"sequence": "ACCCGCCG", "PBM E-score": 0.137},
      {"sequence": "ACTAATAC", "PBM E-score": 0.131},
      {"sequence": "AAAGTTTA", "PBM E-score": 0.199},
      {"sequence": "AACTTTAG", "PBM E-score": 0.0874},
      {"sequence": "CCTAGACG", "PBM E-score": -0.134},
      {"sequence": "CCTGGTAG", "PBM E-score": -0.00862},
      {"sequence": "GGCGGGGA", "PBM E-score": 0.407}
    ]}
  ]
}
